Peg3 promoter = inhibitors of Peg3 promoter. inhibition, % at 20 µM. HeLa PEG-Prom luciferase reporter, luminescence, overnight. AID 588405. 1.7% of 360,000 active;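 active = inhibition of at least 50% at 20 µM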
LMP1 NFkB inh = Epstein-Barr LMP1 NF-kappaB reporter inhibition. LMP1-induced NF-kappaB luciferase reporter cells, luminescence. inhibition, % at 12.5 µM. 0.69% of 350,000 active. AID 504558; in the data active = inhibition above about 41%; inconclusive = no clear call, values can overlap the other calls;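 also: 0% = neutral control wells and 100% = reference inhibitor control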
Shn3 3UTR inh = inhibitors of Schnurri-3 3'UTR reporter in osteoblasts; Clone20 osteoblast Shn3 3'UTR firefly luciferase, 24 h; inhibition, % at 12.5 µM; 0.52% of 360,000 active;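 active = mean inhibition of at least 75% with every replicate also reaching 75%; inconclusive = mean inhibition at least 75% but some replicate below; inactive = mean inhibition below 75%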;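 also: 0% = median of neutral control wells and 100% = pilot-screen positive control compound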
HIF-2a inh = inhibitors of HIF-2a | inhibition, % at 18.8 µM | 0.72% of 360,000 active | AID 624352 | 786-0 RCC cells HIF-2a reporter, luciferase luminescence, overnight;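 active = inhibition of the luminescence signal of 40% or more relative to plate controls, in a single-dose primary screen at 18.75 µM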
KKLEB cytotox = CF airway cell cytotoxicity counter-screen. KKLEB CF airway cells viability, ATPlite luminescence, overnight; active compounds read low; cells stimulated with P. aeruginosa culture filtrate. 0.36% of 360,000 active. AID 602141. activity change (cytotoxicity), % at 5 µM;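 active = corrected activity change at or below -50% at 5 µM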
CF NFkB inh = inhibitors of cystic fibrosis induced NF-kB; KKLEB NF-kB-GFP reporter, PAF-induced, GFP fluorescence overnight; inhibition, % at 5 µM; 0.86% of 360,000 active; AID 588850;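 active = at least 50% inhibition at 5 µM, scaled per plate between neutral and stimulator controls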;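 also: PAF is a Pseudomonas aeruginosa culture filtrate used as stimulus; plate controls were PAF-stimulated DMSO wells for no effect and unstimulated DMSO wells for full effect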
Numbers without * were called inactive; ? = inconclusive; · = no result given; ! = not active in a repeat. A selection: hits, their analogues and other compounds. The true share with any hit is near 2.9%.

SMILES | Peg3 promoter | LMP1 NFkB inh | Shn3 3UTR inh | HIF-2a inh | KKLEB cytotox | CF NFkB inh
O=C(Cc1ccccc1)Nc1cccc(N2C(=O)C=CC2=O)c1 | 96* | -8 | 45 | 27 | 2 | 52*
Cc1ccc(C)c(S(=O)(=O)Nc2ccc(-n3cnnn3)cc2)c1 | 11 | 6 | 83* | 14 | -22 | 9
O=C(OCCN1CCCCC1)c1ccccc1Cl | 0 | -2 | 6 | 5 | 4 | 1
COC(=O)C(NS(=O)(=O)c1ccc(N2CCCC2=O)cc1)c1ccccc1 (centres undefined) | 2 | 67* | 7 | 4 | 19 | -4
COc1ccc(-n2ncc3c(N4CCCCC4)ncnc32)cc1 | 81* | 76* | 82 | 81* | -82* | 1
c1ccc(-c2nnc(-c3ccccn3)s2)nc1 | -38 | 47* | -2 | -34 | 3 | -13
O=C1[C@H]2CCCC[C@H]2C(=O)N1CCCCN1CCN(c2nsc3ccccc23)CC1 | 2 | 62* | -4 | -14 | 8 | -14
COc1ccc(Nc2ccc(C(F)(F)F)cc2[N+](=O)[O-])cn1 | -2 | -8 | 22 | -1 | -8 | 14
CCc1nonc1NC(=O)c1oc2ccc(F)cc2c1C | -109 | 42* | -38 | -138 | -2 | 10
C=CCn1c(SCC(=O)Nc2sccc2C(N)=O)nc2ccc(Cl)cc2c1=O | 52* | -10 | 75 | 23 | -7 | -13
CN(c1ccc(C(=O)NCc2cccnc2)cc1)S(C)(=O)=O | 5 | -11 | -1 | 0 | 3 | -4
c1ccc2c(c1)ccc1ccccc12 | 19 | -2 | -9 | -1 | 9 | -34
Cc1ccc(CN2CCN(Cc3cn[nH]c3C3CCCCC3)CC2CCO)cc1 (centres undefined) | 1 | -1 | -3 | 2 | 2 | -3
COCCNC(=O)C(=O)NCC1OCCN1C(=O)c1ccc(Cl)cc1 (centres undefined) | -8 | 80* | -5 | 12 | -12 | 1
Cc1cccc(OCc2nnc(SCC(=O)N3CCCCC3)o2)c1 | 14 | -2 | -14 | 5 | -4 | -10
COc1ccc(Oc2ccc(/C=C/C(=O)c3cccc(OC)c3)cc2[N+](=O)[O-])cc1 | 114* | -2 | -5 | 34 | 1 | -28
O=C(O)CSc1cc(NS(=O)(=O)c2ccc(Cl)cc2)c2ccccc2c1O | 30 | 9 | 10 | 17 | -21 | 81*
CSc1nc(N)nc2c1ncn2CC(=O)NCc1ccccc1 | 1 | 88* | 8 | 5 | -1 | -7
Cc1ccc(CN2C3=NCCCN3c3ccccc32)cc1 | 15 | 3 | 41 | 17 | 2 | 12
COc1cc(NC(=O)c2ccc([N+](=O)[O-])o2)ccc1NC(=O)c1ccco1 | 57* | -34 | 68 | -45 | -15 | 10
Cc1c(N2C(=O)/C(=C\c3ccccc3O)SC2=S)c(=O)n(-c2ccccc2)n1C | 17 | -2 | -10 | 5 | 14 | -15
Cc1ccc(CNC(=O)c2ccc(N3CCC4(CC3)CC(c3ccccc3)=NO4)c([N+](=O)[O-])c2)cc1 | 1 | 78* | 57 | 10 | -8 | -17
CC1(C(=O)NCC(F)(F)F)CCN1C(=O)C1(c2ccccc2)CC1 (centres undefined) | 7 | · | -7 | 5 | 2 | -16
COc1ccc(OC)c(-c2cc(C(=O)N/N=C/c3ccc(F)cc3)c3ccccc3n2)c1 | 18 | · | -10 | 20 | 10 | 2
CCOC(=O)c1c(NC(=O)CSc2nccn2C)sc(C(=O)NC)c1C | -4 | 3 | -2 | 4 | -17 | 10
SMILES | Peg3 promoter | LMP1 NFkB inh | Shn3 3UTR inh | HIF-2a inh | KKLEB cytotox | CF NFkB inh
CSCCC(NS(=O)(=O)c1ccccc1)C(=O)Nc1nccs1 (centres undefined) | 6 | 5 | 7 | 10 | 9 | -14
CN(C)CC(C)(C)CNS(=O)(=O)c1cccc2nsnc12 | 3 | 8 | 12 | 19 | 8 | 9
O=c1cc[nH]c2ccc(Cl)cc12 | 7 | 2 | -92 | 0 | -23 | -7
COCCCN=C1NN=C(c2cc(C)n(Cc3ccco3)c2C)CS1 | -73 | 8 | -13 | -68 | -8 | 22
COc1cccc(-c2ccc3c(c2)O[C@@H](CN(C)Cc2cncnc2)[C@@H](C)CN([C@H](C)CO)S3(=O)=O)c1 | 10 | 3 | 20 | 3 | -10 | -6
COc1ccc(NC(=S)Nc2ccc3nc(C)c(C)nc3c2)cc1 | -27 | 6 | -7 | -68 | -17 | 4
CCOC(=O)c1c(OCC)[nH]c2c1cc(O)c1ccccc12 | -16 | -1 | -20 | -19 | -22 | 85*
Oc1c(CN2CCc3ccccc3C2)cc(Cl)c2cccnc12 | 50* | 85* | 87* | -5 | -6 | 24
O=C(NCc1ccccc1)c1cccc(COc2ccc3c(c2)CCC3)c1 | -119 | 58* | -17 | 15 | -9 | -11
Cc1cc(C)nc(Nc2nc(C(N)Cc3ccc(F)cc3)cs2)n1 (centres undefined) | -44 | · | 29 | -6 | 2 | -1
O=C(Oc1ccc(Br)cc1C(=O)/C=C/c1ccccc1F)c1ccco1 | 50* | -5 | -8 | 19 | -10 | 12
CCN(C(=O)CC(C)C)c1nnc(Cn2nnc3ccccc32)s1 | 3 | 14 | 63 | -11 | -21 | 26
O=[N+]([O-])c1ccc(NC(=S)NCCc2ccccc2)cc1 | -102 | -2 | 65 | -156 | -12 | 4
Cn1c(=O)c(C(=O)NNC(=O)c2cccc(Cl)c2)c(O)c2ccccc21 | 64* | -5 | 3 | 13 | -24 | 73*
O=C(NCc1ccc(C(F)(F)F)cc1)c1cccc2c(-c3ccc(F)c(F)c3)coc12 | -4 | · | 5 | -25 | 13 | -21
O=C1NC(=O)c2cc(Br)cc3cccc1c23 | -22 | 1 | 15 | 4 | 11 | -127
Cc1ccsc1/C=N/NC(=O)c1ccc2c(c1)OCCO2 | -41 | 59* | -20 | -77 | -2 | 0
COc1ccc(C[C@H]2CN3C(=NC[C@@H]3C(C)C)N2CCNC(=O)CCC2CCCCC2)cc1 | 50 | -5 | 66 | -19 | -11 | 10
CCN(CC)Cc1cc(Nc2ccnc3cc(Cl)ccc23)ccc1O | 21 | 57*! | 5 | -20 | 28 | -53
COC(=O)[C@@H]1C[C@]2(OC(=O)c3ccccc3)C=CC(=O)C[C@@H]2N1C(=O)OCc1ccccc1 | 72* | 3 | -16 | 91* | -23 | 50*
N#Cc1c2ccc([N+](=O)[O-])cc2[n+]([O-])n1-c1ccccc1 | 100* | 50* | 31 | -16 | -38 | -24
Cc1ccccc1NC(=O)Nc1nc(C(N)c2ccccc2)cs1 (centres undefined) | 4 | · | -3 | -18 | 1 | 4

Bioassay records as filed in PubChem BioAssay.
